Out of some 330,000 compounds screened, about 4,200 (1.3%) were called active. Not shown: some 6% with an inconclusive outcome. Calls follow the shape of the dose curve; as a rule, active = well fitted activation curve with a large enough effect; inconclusive = small, poorly fitted or top-dose-only effect; inactive = no such curve, though single readings can be large or run the other way. The list comes from a sample in which actives are over-represented; it also holds similar structures and randomly drawn compounds.
Experiment: qHTS screen for small molecules that induce genotoxicity in human embryonic kidney (HEK293T) cells expressing luciferase-tagged ELG1; also: nearly all actives have a fitted effect of over 60% in size; as to activity change, positive = activation: % of control where 0% means no effect
Settings: HEK293T ELG1-luciferase reporter, luminescence, 16 h; series mostly up to 46 µM; activity change, positive = activation: at the top concentration
How it was run: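 HEK293T cells expressing luciferase-tagged ELG1 were exposed to compound or DMSO vehicle for 16 hr at 37 °C and 5% CO2. Luciferase activity was then measured with ONE-Glo after 30 min at room temperature.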
Potency is read from the fitted curve at half-maximal effect.

Structure (SMILES) | Potency | activity change, positive = activation
Cc1ccccc1-n1c(C)cc(/C=C2\NC(=O)NC2=O)c1C | 14.6 µM (active) | –
CC(C)(C)OC(=O)C1=C(CO)CS[C@@H]2[C@H](NC(=O)Cc3ccccc3)C(=O)N12 | – | 8.28% (inactive)
CN(c1ccccc1)S(=O)(=O)c1ccc(C(=O)NCCc2ccccc2)cc1 | – | 13.5% (inactive)
COc1cc(/C=C/C(=O)OCC(=O)NC2CC2)cc(OC)c1OC | – | 1.1% (inactive)
Cc1cccc(NC(=O)CN2C(=O)c3ccccc3C2=O)c1C | – | 0.818% (inactive)
C=CC[C@@H](CC(=O)N[C@@H](CO)Cc1ccccc1)C(=O)N[C@H](COC(=O)[C@H](CC=C)CC(=O)OC(C)(C)C)Cc1ccccc1 | – | 10.3% (inactive)
C[C@@H]1CN([C@@H](C)CO)C(=O)c2cc(NC(=O)C3CC3)ccc2O[C@H]1CN(C)C | – | 3.36% (inactive)
Cc1ccc(OCCCC(=O)N2CCOCC2)c(C)c1 | 20.6 µM (active) | –
C/C(=N\Nc1ccc(S(N)(=O)=O)cc1[N+](=O)[O-])c1cccs1 | – | 13.8% (inactive)
COc1cc(/C=N\Nc2nc(-c3cccs3)c(NC(C)=O)s2)ccc1O | – | -3.28% (inactive)
Cc1ccc(C(=O)c2c(NC(=O)c3ccncc3)sc3c2CCCC3)cc1 | – | -5.11% (inactive)
CC(C)C(NC(=O)c1c(F)cccc1F)C(=O)NNC(=O)c1ccccc1 (centres undefined) | – | 3.05% (inactive)
CCOC(=O)C1CCN(CC(=O)Nc2ccc(OC)c(S(=O)(=O)N3CCCCC3)c2)CC1 | – | -1.03% (inactive)
O=C(CSc1nnc(-c2ccncc2)o1)Nc1cccc(Cl)c1 | – | 14.8% (inactive)
CC(CNC(=O)Cn1cnc2c(OCc3ccccc3)ncnc21)c1ccccc1 (centres undefined) | – | 1.33% (inactive)
O=C(Nc1ccc(NC(=O)c2ccccc2F)cc1)c1ccccc1F | – | 9.59% (inactive)
C(=N/N1CCN(c2ccccc2)CC1)/c1cccs1 | 14.6 µM (active) | –
Cc1ccc(C(=O)OCC(=O)NCc2cc(C)c(O)c(C)c2)cc1S(=O)(=O)N1CCCCC1 | – | -3.3% (inactive)
COC(=O)[C@]1(Cc2ccccc2)N[C@H](CN(C)S(=O)(=O)c2ccc(OC(F)(F)F)cc2)[C@@H]2C(=O)N(C)C(=O)[C@@H]21 | – | -2.77% (inactive)
O=C(NCCC1=CCCCC1)C1CCN(Cc2cnn(-c3ccccc3)c2-n2cccc2)CC1 | – | 2.58% (inactive)
CC[C@@]1(C(=O)OC)N[C@H](CN(C)C(C)=O)[C@@H]2C(=O)N(C)C(=O)[C@@H]21 | – | 1.22% (inactive)
CC(C)CNS(=O)(=O)c1ccc(C(=O)Nc2ccc3c(c2)OCO3)cc1 | – | 4.37% (inactive)
Cc1noc(C)c1NC(=O)Nc1cccc2c1O[C@H](CN(C)C(=O)Nc1ccccc1)[C@@H](C)CN([C@H](C)CO)C2=O | – | -0.827% (inactive)
O=C(Nc1cc(C(F)(F)F)ccc1Cl)c1cc2nc3c(c(C(F)(F)F)n2n1)CCCC3 | 8.2 µM (active) | –

Structure (SMILES) | Potency | activity change, positive = activation
O=C(Nc1nc2cc3c(cc2s1)OCCO3)c1cccc(S(=O)(=O)N2CCOCC2)c1 | – | -16.4% (inactive)
COc1cc(C(=O)OCc2ccc([N+](=O)[O-])cc2)cc(OC)c1OC | – | 5.71% (inactive)
Nc1ccc(C(=O)NCc2ccccc2)cc1 | – | 3.4% (inactive)
CC(=O)c1c(C)[nH]c(C(=O)COC(=O)c2cccs2)c1C | – | 15.1% (inactive)
O=C(OCC(=O)N1CCCC1)c1ccco1 | – | 2.73% (inactive)
Nc1ccc(C(=O)Nc2ccccc2N)cc1 | 14.6 µM (active) | –
COCCn1c(C)cc(C(=O)CN2c3cccc4cccc(c34)S2(=O)=O)c1C | – | 6.69% (inactive)
Cc1ccnc(SCC(=O)Nc2cccc(S(=O)(=O)N3CCOCC3)c2)n1 | – | -0.227% (inactive)
Cc1ccc(NS(=O)(=O)c2ccc(C(C)C)cc2)cc1S(=O)(=O)N1CCOCC1 | – | -5.95% (inactive)
O=C(Nc1cccc(-c2nc3ccccc3[nH]2)c1)c1ccc(C(=O)Nc2cccc(-c3nc4ccccc4[nH]3)c2)cc1 | – | 8.18% (inactive)
Cc1cc(C)cc(NS(=O)(=O)c2ccc(F)cc2)c1 | – | -4.39% (inactive)
O=C(Nc1nc(-c2cccnc2)cs1)c1ccccc1F | 18.3 µM (active) | –
CC(Sc1ccccc1F)C(=O)Nc1cccc(S(=O)(=O)N2CCOCC2)c1 (centres undefined) | – | -0.0904% (inactive)
COc1cc2ccccc2cc1C(=O)Nc1ccc(N2CCOCC2)cc1 | – | 16.1% (inactive)
COc1ccc(C(=O)NCc2ccccc2C)cc1S(=O)(=O)NC1CCCC1 | – | 1.93% (inactive)
O=C(Nc1ccc(C(=O)O)c(O)c1)c1ccccc1 | – | -0.0454% (inactive)
CCc1c(C)nc2cc(C)[nH]n2c1=O | – | -2.38% (inactive)
COc1ccc(-c2n[nH]c(C)c2-c2ccccc2OC)c(O)c1 | – | -8.55% (inactive)
O=C(COC(=O)c1ccccc1C(=O)c1ccccc1)c1ccco1 | – | -0.249% (inactive)
Cc1ccsc1C(=O)OCC(=O)NCCc1ccccc1 | – | 10.7% (inactive)
Cc1cccc(NC(=O)COc2ccc(Br)cc2C)n1 | 2 µM (active) | –
O=C(Nc1ccccc1N1CCN(C(=O)c2ccccc2)CC1)c1ccc2c(c1)OCO2 | – | -0.629% (inactive)
CC(=O)Nc1ccc(S(=O)(=O)Nc2cccc(NC(=O)C(C)(C)C)c2)cc1 | – | -2.67% (inactive)
NC(=O)COC(=O)/C=C/c1ccc2ccccc2n1 | – | -0.149% (inactive)

Structure (SMILES) | Potency | activity change, positive = activation
Cc1ccc(NC(=O)C2CC2)cc1S(=O)(=O)N1CCOCC1 | – | -0.262% (inactive)
O=C(NCCS(=O)(=O)NCc1ccc(F)cc1)c1ccccc1 | – | 0.375% (inactive)
CCCCOc1ccc(-c2ncc(C(=O)OCC)c(N)n2)cc1 | 10.3 µM (active) | –
COc1ccc(S(=O)(=O)N2CCCCCC2)cc1NC(=O)Cc1ccc(OC)c(OC)c1 | – | -1.59% (inactive)
COc1cc2ccccc2cc1C(=O)Nc1ccc(NC(=O)c2cccs2)cc1 | – | -6.8% (inactive)
CCC(CO)Oc1cc(NC(=O)c2cccc3ccccc23)c2ncn(C(C)C)c2c1 (centres undefined) | – | -6.25% (inactive)
C/C=C/c1ccc(OCC(=O)NNC(=O)CN(C)S(=O)(=O)c2ccc(C)cc2)c(OC)c1 | – | 0.0839% (inactive)
O=C(COC(=O)c1ccc(F)cc1)Nc1ccc2c(c1)OCO2 | – | 1.47% (inactive)
COc1cccc(-c2sc3ccc(OC)cc3c2-c2ccc(OCCN3CCCCC3)cc2)c1 | – | -1.09% (inactive)
O=C(CSc1nc2ccccc2c(=O)n1-c1ccccc1F)N1CCOCC1 | – | 8.89% (inactive)
CCN(c1ccccc1)S(=O)(=O)c1cccc(C(=O)NCc2ccccc2CN2CCOCC2)c1 | – | -11.3% (inactive)
COc1cc(N=Cc2c(O)[nH]c3ccccc23)cc(OC)c1OC | – | 0.123% (inactive)
CCc1ccc2oc(-c3ccc(N)cc3)nc2c1 | 0.206 µM (active) | –
Cc1ccc(NC(=O)c2cc(-c3ccccc3O)n[nH]2)cc1C | – | 8.24% (inactive)
Cc1cccc(NS(=O)(=O)c2ccc(C)c(C(=O)NCc3cccnc3)c2)c1 | – | -1.11% (inactive)
CC(=O)C1(C)N(O)C(C)(C)C(c2cccs2)=[N+]1[O-] (centres undefined) | 0.082 µM (active) | –
CCCCOc1ccc(C(=O)NCC(=O)OCC(=O)c2c(N)n(C)c(=O)n(C)c2=O)cc1 | – | 0.582% (inactive)
Cc1ccc(N/C=C/C(=O)c2ccccc2)cc1C | 0.92 µM (active) | –
C#CCOCCOCCOCCNc1nc(N2CCN(C(=O)[C@H](CO)n3cc([C@@H](N)C(C)C)nn3)CC2)nc(N2CCN(C(=O)[C@H](CCC(=O)O)n3cc([C@@H](N)[C@H](C)CC)nn3)CC2)n1 | – | 3.78% (inactive)
COC(=O)[C@]1(C)N[C@H](CN(C)C(=O)c2ccc(C(C)(C)C)cc2)[C@@H]2C(=O)N(C)C(=O)[C@@H]21 | – | 1.84% (inactive)
Cc1ccc(C(=O)COc2cccc(NC(=O)c3ccco3)c2)cc1 | – | 3.01% (inactive)
O=C(CSc1nnc2n1CCCN2)c1ccccc1 | – | 19.4% (inactive)
CSCC[C@H](NC(=O)OC(C)(C)C)C(=O)N/N=C/c1cc2ccc(C)cc2nc1Cl | – | 0.217% (inactive)
Cc1ccc(-n2nc3cc(Cl)c(NC(=O)c4ccco4)cc3n2)cc1 | 11.6 µM (active) | –

Structure (SMILES) | Potency | activity change, positive = activation
Cc1ccccc1Nc1nc(N)nc(CSc2ccccc2)n1 | 9.2 µM (active) | –
CCN(C[C@H]1N[C@@](CC)(C(=O)OC)[C@H]2C(=O)N(C)C(=O)[C@@H]12)C(=O)Nc1ccc(F)cc1 | – | 3.56% (inactive)
O=C(Nc1cccc([N+](=O)[O-])c1)c1ccc2c(c1)OCO2 | – | 11.2% (inactive)
COc1ccc(-c2c(C#Cc3ccsc3)c3cc(-c4ccc(CN5CCOCC5)cc4)ccc3n2C)cc1 | – | 0.314% (inactive)
O=C(CSCc1cccs1)N1CCCC1 | 16.4 µM (active) | –
COc1ccc(OCC(=O)NNC(=O)C2CCC2)cc1 | – | 0.166% (inactive)
Cc1ccc(S(=O)(=O)Nc2ccc3c(c2)C(=O)N([C@H](C)CO)C[C@@H](C)[C@@H](CN(C)C(=O)Nc2cccc4ccccc24)O3)cc1 | – | -1.85% (inactive)
O=C1CN(C(=O)COC(=O)/C=C/c2ccc(F)cc2)c2ccccc2N1 | – | 1.53% (inactive)
Cn1nnnc1SCC(=O)Nc1nc2ccccc2s1 | – | 14.9% (inactive)
CC(Sc1nncn1C)C(=O)NCCC1=CCCCC1 (centres undefined) | – | -0.535% (inactive)
Cc1onc(-c2c(F)cccc2Cl)c1C(=O)OCC(=O)N1C(C)CCCC1C (centres undefined) | – | -5.26% (inactive)
CCOc1ncccc1C(=O)Nc1ccc2c(c1)OCCO2 | – | 9.61% (inactive)
COc1ccc(-c2csc3nc(-c4ccccc4F)oc(=O)c23)cc1OC | – | 12.1% (inactive)
COc1ccccc1N1CCN(C(=O)CSc2ncnc3c2cnn3-c2ccc(C)c(C)c2)CC1 | – | 0.292% (inactive)
CCCOC(=O)C1=C(C)NC2=C(C(=O)C(C(=O)OC)C(C)C2)C1c1ccc(N(C)C)cc1 (centres undefined) | – | 0.467% (inactive)
Cc1ccoc1C(=O)Nc1cccc(Oc2ccccc2)c1 | 9.2 µM (active) | –
Cc1ccc(-n2c(SCC(=O)N3CCC(C(=O)O)CC3)nc3ccccc3c2=O)cc1C | 14.6 µM (active) | –
Cn1c(SCC(=O)c2ccccc2)ncc(C(=O)Nc2ccc(F)cc2)c1=O | – | -8.49% (inactive)
CC[C@]12c3[nH]c4cc(CCC(=O)N(C)C)ccc4c3CCN1C(=O)[C@@H](CC(=O)NCCCN(C)C)C[C@@H]2C(=O)N1CCN(C(=O)c2ccco2)CC1 | – | -3.3% (inactive)
O=c1c2ccccc2ncn1/N=C/c1ccccc1 | 3.66 µM (active) | –
CC(=O)Nc1ccc(Nc2c3ccccc3nc3ccccc23)cc1 | 13 µM (active) | –
CCCCCCSc1ccc([C@@H]2[C@H]3C(=O)N(CC)C(=O)[C@H]3[C@]3(C(=O)OC)CCCCN23)cc1 | – | 1.28% (inactive)
